Several values for one entry are separate records, joined by “and”; a condition that tells them apart may be missing. Equal values may be shown once. Out of some 16,000 compounds screened, about 5,800 (36%) were called active. Roughly 23% stayed inconclusive and do not appear here. Some of the results follow. Values without a mark were called inactive. The call rests on the fitted dose curve; in most records, active means well fitted curve in the direction sought with a large enough effect; inconclusive means small, poorly fitted or top-dose-only effect, or effect the other way; inactive means no such curve, though single readings can be large or run the other way.
These compounds were tested against Cytochrome P450 2C19 (Homo sapiens) (UniProt P33261) (assay: Cytochrome panel assay with activity outcomes). Conditions: recombinant CYP, pro-luciferin dealkylation, luminescence, p450-cyp2c19; series mostly up to 57.1 µM; activity, negative = inhibition: at the top concentration.
On the % scale 0 is the no-effect control and ±100 the full control effect.

Cytochrome P450 2C19 (Homo sapiens), sequence (P33261 whole entry, looked up): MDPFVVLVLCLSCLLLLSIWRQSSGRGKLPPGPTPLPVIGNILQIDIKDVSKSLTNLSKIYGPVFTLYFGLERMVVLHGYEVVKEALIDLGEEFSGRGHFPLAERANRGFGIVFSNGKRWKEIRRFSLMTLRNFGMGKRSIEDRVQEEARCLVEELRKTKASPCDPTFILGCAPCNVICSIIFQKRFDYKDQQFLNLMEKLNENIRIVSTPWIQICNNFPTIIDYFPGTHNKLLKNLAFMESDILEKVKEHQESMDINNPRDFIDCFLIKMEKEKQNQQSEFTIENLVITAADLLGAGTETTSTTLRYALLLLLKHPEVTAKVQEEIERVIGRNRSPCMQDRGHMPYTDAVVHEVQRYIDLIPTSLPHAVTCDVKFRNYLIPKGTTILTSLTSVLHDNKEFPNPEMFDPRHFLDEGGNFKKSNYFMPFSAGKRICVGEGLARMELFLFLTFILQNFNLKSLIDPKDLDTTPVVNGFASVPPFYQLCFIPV

Compound | activity, negative = inhibition | AC50
Cc1cc(N2CCN(C)CC2)nc2ccc(NC(=O)CCC(=O)NCc3ccco3)cc12 | 34.7% | –
COC(=O)c1[nH]c2cc(OC)ccc2c1NC(=O)c1ccc2c(c1)OCO2 | – | 10 µM (active)
O=C(c1cccc(F)c1)N1CCC[C@@]2(CCN(c3ccccc3)C2)C1 | 4.02% | –
CC1CCC(C(=O)O)([C@H](Br)C(=O)O)CC1 (stereo not given in full) | -0.894% [at 11.4 µM] | –
C#CCn1c(S(=O)(=O)Cc2ccc(OC)cc2)nc(-c2ccccc2)c1-c1ccccc1 | – | 2.24 µM (active)
CCOc1ccc(OCC)c(-c2c(=O)n(OCc3ccc(C(C)(C)C)cc3)c3ccccc3[n+]2[O-])c1 | – | 1.58 µM (active)
CN1CCN(c2ncnc3ccc(-c4ccccc4Cl)cc23)CC1 | – | 3.98 µM (active)
C=C[C@@]1(C)CC(=O)[C@@]2(O)[C@@]3(C)[C@H](O)CCC(C)(C)[C@@H]3[C@H](O)[C@H](OC(C)=O)[C@]2(C)O1 | -17.4% | –
NC[C@H]1O[C@H](n2cnc3c(N)ncnc32)C[C@@H]1O | 7.59% [at 11.4 µM] | –
CCCC(CCC)C(=O)NNc1cc(=O)c2c(=O)n(C)c(=O)n(C)c2[nH]1 | -9.79% | –
Clc1ccc(Sc2cc(N3CCOCC3)nc(-c3ccccc3)n2)cc1 | – | 3.55 µM (active)
Cc1[nH]c(N)nc(=S)c1CCC(=O)O | 3.33% [at 11.4 µM] | –
COc1cccc(-c2cncnc2NCc2ccc(OC)cc2OC)c1 | – | 1.26 µM (active)
O=C(Cc1ccc(Cl)cc1)NNC(=O)Nc1cccc2ccccc12 | -29.4% | –
O=C(O)CCC(=O)c1ccc2ccc3cccc4ccc1c2c34 | 25.1% [at 11.4 µM] | –
COC(=O)c1ccccc1-c1ccc(/C=C2\C(=O)N(c3ccccc3)N=C2c2ccccc2)o1 | – | 1.41 µM (active)
CC1(C)SC(=S)N(NC(=O)Nc2ccccc2)C1N(O)C(=O)Nc1ccccc1 (stereo not given) | – | 14.1 µM (active)
CN(Cc1ccco1)c1ncncc1-c1ccccc1C(F)(F)F | – | 3.98 µM (active)
COn1c(SCc2cccc(Cl)c2)nc2ccccc2c1=O | – | 2.24 µM (active)
CC(=O)N[C@@H]1CONC1=O | 21.6% [at 11.4 µM] | –
O=c1c(-c2cc(F)cc(F)c2)nc2cnc(Oc3ccccc3)nc2n1C1CC1 | -24% | –
COc1ccc2nccc(SCC(=O)O)c2c1 | -14.8% [at 11.4 µM] | –
O=C1CCC(c2ccccc2)=NN1c1nc2ccccc2s1 | 6.12% [at 11.4 µM] | –

Compound | activity, negative = inhibition | AC50
C=CCSc1nc(Oc2ccccc2)c2sccc2n1 | – | 2.24 µM (active)
CC(=O)NCCNc1nc(-c2ccc(N(C)C)cc2)nc2ccccc12 | -28.3% | –
O=[N+]([O-])c1ccc(N2CCCCC2)c(Cl)c1N1CCCCC1 | – | 1.41 µM (active)
Cc1ccc(C(=O)Nc2ccc3nccnc3c2)cc1 | – | 14.1 µM (active)
Oc1ccc(Cl)cc1Cc1cc(Cl)cc(Cc2cc(Cl)ccc2O)c1O | – | 1.26 µM (active)
CSC1(SC2=NCCN2)SC2(NCCN2)S1 | – | 1.58 µM (active)
C[N+]1(CC(=O)OCCCc2ccccc2)CCOCC1 | -21.7% | –
COc1cc(-c2ccc(=O)[nH]n2)ccc1OC(F)F | -35% [at 25.6 µM] | –
Cc1cccc(N2CC(O)=C(c3nc4ccccc4n3C)C2=N)c1 | -26% | –
CC(C)(C)NS(=O)(=O)c1ccc(NC(=O)C(Sc2ccccc2)c2ccccc2)cc1 (stereo not given) | – | 3.55 µM (active)
COc1ccc(-c2nc3cnc(Oc4cccc(Cl)c4)nc3n(C[C@H]3CCCO3)c2=O)cc1 | -39% | –
NNCCc1ccccc1 | – | 794 nM (active) and 316 nM (active)
Cc1cc(N=Cc2c(CO)cnc(C)c2O)c(N=Cc2c(CO)cnc(C)c2O)cc1C.[Zn] | -22.1% [at 11.4 µM] | –
Cc1nc(SCC(=O)Nc2c(C)n(C)n(-c3ccccc3)c2=O)nc(C)c1C | -7.06% | –
O=C(Nn1cc(C(=O)N2CCN(c3ccccc3F)CC2)c2ccccc2c1=O)c1cnccn1 | 5.4% | –
COCCNc1ncnc2ccc(-c3ccccc3C(F)(F)F)cc12 | – | 6.31 µM (active)
CCCCOC(=O)c1ccc(NC(=S)NC(=O)c2c(Cl)cnn2C)cc1 | – | 15.8 µM (active)
COc1ccc(CNc2ncncc2-c2ccccc2OC)c(OC)c1 | – | 2 µM (active)
Brc1cc2c(cc1/C=N/Nc1nc(N3CCCC3)nc(N3CCOCC3)n1)OCO2 | – | 7.94 µM (active)
CCCc1cc2c(cc1NC(=O)c1ccc(Br)cc1)OCO2 | – | 0.0794 µM (active)
CCOC(=O)N/N=C1/C[C@@H](O)[C@@H](O)[C@@H]2[C@@H]3C(=O)N(Cc4ccc5c(c4)OCO5)C(=O)[C@H]3CC[C@@H]12 | 4.88% [at 11.4 µM] | –
Cc1oc(-c2ccccc2Cl)nc1CSCC(=O)NC1CC1 | – | 14.1 µM (active)

From PubChem BioAssay AID1851 (National Center for Advancing Translational Sciences (NCATS), 2009)
